Assay results published in PMC7862700, “An all-to-all approach to the identification of sequence-specific readers for epigenetic DNA modifications on cytosine”.

How the values were obtained:
Test in all cases: DAPPL (digital affinity profiling via proximity ligation, sequencing); 10 mM Tris-HCl pH 7.5, 50 mM NaCl, 1 mM DTT, 4% glycerol, room temperature, 30 min; GST-TFs on glutathione beads, 16-mer random dsDNA library, 0.1% formaldehyde crosslink after washing; high values mean tight binding
Conditions in all cases: protein: recombinant; tags: N-terminal GST; dsDNA, one strand shown
[1] = target: ETV5 (Homo sapiens, UniProt P41161 1-510)
ETV5, sequence (P41161 whole entry, the tested form may be a part): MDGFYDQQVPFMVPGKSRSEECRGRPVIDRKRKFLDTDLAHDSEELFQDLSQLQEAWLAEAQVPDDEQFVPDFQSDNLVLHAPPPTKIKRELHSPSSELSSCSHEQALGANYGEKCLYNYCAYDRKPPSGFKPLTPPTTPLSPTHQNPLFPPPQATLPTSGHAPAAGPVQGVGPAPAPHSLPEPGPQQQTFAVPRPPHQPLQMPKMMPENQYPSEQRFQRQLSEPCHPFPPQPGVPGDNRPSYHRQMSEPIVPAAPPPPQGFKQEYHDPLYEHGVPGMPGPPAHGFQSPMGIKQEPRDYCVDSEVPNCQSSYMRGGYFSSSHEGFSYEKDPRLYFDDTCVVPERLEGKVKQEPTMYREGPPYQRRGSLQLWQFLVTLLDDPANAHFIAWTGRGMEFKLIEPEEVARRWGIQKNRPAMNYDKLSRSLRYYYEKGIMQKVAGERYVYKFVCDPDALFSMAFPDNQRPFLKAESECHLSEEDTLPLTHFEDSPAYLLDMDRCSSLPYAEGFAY
Summary of the method: (§1)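 Human transcription factors fused to GST were expressed in yeast, captured on glutathione beads, given DNA barcodes and pooled with a GST-only negative control. Pools were incubated with 200 nmole of a 16-mer random double-stranded DNA library in Tris/NaCl/DTT/glycerol buffer at room temperature for 30 min. They were then washed, crosslinked with 0.1% formaldehyde, proximity-ligated (BsaI/T4 ligase, 1 h, 37 °C), PCR-amplified and sequenced on an Illumina NextSeq500. Binding signal is each 6-mer's read frequency for a factor divided by its frequency for the GST control.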

[2] = target: T1, ETV7 (Homo sapiens, UniProt Q9Y603 1-341)
T1 sequence: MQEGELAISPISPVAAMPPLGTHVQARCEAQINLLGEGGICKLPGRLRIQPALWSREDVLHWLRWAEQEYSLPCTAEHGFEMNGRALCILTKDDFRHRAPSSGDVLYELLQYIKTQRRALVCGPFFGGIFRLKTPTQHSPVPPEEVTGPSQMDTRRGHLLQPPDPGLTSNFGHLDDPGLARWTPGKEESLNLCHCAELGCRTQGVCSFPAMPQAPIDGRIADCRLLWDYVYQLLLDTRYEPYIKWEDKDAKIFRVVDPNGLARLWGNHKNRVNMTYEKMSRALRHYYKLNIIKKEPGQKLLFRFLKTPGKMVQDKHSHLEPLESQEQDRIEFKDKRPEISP
Summary of the method: as §1

[3] = target: T2, ELK1 (Homo sapiens, UniProt P19419 1-428)
T2 sequence: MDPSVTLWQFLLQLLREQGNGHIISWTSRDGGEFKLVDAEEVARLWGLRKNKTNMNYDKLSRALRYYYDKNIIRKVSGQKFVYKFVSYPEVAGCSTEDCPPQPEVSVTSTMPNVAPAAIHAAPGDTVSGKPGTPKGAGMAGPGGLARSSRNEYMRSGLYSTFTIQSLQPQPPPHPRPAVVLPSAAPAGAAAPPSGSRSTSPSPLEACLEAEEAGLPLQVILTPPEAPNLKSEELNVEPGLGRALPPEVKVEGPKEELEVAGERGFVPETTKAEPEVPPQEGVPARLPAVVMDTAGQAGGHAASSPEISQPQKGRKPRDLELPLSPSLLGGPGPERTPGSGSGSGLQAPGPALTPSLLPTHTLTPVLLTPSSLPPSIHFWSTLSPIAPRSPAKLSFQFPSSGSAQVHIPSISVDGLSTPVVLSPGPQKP
Summary of the method: as §1

[4] = target: T3, GABPA (Homo sapiens, UniProt Q06546 1-454)
T3 sequence: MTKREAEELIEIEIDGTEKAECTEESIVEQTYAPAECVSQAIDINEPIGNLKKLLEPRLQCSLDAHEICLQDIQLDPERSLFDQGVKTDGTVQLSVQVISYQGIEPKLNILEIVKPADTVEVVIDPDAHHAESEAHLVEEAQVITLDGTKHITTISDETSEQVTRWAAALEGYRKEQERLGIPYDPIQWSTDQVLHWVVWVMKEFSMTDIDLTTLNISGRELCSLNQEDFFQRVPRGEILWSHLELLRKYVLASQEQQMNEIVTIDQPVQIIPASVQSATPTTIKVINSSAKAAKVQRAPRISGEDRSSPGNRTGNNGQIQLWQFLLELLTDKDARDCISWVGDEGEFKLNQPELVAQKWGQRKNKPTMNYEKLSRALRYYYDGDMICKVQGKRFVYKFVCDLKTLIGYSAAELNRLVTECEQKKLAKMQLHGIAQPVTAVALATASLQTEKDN
Summary of the method: as §1

[5] = target: SPIB (Homo sapiens, UniProt Q01892 1-262)
SPIB, sequence (Q01892 whole entry): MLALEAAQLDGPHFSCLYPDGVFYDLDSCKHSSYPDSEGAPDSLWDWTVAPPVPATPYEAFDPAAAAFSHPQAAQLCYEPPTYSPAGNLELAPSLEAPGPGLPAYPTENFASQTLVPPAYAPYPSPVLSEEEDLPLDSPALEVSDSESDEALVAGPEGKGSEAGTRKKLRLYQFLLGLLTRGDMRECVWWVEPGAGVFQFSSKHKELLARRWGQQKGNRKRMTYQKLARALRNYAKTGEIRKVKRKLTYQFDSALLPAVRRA
Summary of the method: as §1

[6] = target: T4, ELK3 (Homo sapiens, UniProt P41970 1-407)
T4 sequence: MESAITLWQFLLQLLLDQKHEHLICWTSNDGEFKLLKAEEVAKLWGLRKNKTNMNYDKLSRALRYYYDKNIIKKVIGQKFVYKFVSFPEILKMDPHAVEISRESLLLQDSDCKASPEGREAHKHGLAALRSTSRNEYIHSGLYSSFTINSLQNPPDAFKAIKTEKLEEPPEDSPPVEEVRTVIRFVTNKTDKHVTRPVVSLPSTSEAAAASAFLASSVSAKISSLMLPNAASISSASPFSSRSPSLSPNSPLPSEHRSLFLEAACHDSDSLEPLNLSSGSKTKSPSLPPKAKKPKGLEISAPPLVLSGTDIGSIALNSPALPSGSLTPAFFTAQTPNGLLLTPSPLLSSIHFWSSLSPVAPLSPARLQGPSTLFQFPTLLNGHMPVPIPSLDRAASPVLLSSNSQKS
Summary of the method: as §1

[7] = target: ELF4 (Homo sapiens, UniProt Q99607 1-663)
ELF4, sequence (Q99607 whole entry): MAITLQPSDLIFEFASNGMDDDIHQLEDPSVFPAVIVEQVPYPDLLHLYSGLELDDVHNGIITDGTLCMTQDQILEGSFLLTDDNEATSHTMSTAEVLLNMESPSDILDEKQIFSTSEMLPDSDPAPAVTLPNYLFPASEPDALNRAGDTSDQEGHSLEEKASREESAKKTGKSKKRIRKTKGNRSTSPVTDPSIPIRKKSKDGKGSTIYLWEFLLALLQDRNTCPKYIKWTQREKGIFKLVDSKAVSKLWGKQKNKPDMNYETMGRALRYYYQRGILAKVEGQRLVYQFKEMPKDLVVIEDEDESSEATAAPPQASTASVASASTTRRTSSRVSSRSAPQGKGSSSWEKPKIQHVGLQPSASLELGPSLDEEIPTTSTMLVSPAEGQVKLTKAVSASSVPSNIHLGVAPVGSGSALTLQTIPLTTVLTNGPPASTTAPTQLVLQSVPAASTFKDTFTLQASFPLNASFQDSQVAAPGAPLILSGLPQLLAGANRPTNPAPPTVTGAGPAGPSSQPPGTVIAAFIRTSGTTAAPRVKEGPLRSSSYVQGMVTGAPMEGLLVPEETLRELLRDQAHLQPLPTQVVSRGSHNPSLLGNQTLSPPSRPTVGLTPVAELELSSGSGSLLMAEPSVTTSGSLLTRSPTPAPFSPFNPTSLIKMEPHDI
Summary of the method: as §1

[8] = target: T5, ELK4 (Homo sapiens, UniProt P28324-2 1-405)
T5 sequence: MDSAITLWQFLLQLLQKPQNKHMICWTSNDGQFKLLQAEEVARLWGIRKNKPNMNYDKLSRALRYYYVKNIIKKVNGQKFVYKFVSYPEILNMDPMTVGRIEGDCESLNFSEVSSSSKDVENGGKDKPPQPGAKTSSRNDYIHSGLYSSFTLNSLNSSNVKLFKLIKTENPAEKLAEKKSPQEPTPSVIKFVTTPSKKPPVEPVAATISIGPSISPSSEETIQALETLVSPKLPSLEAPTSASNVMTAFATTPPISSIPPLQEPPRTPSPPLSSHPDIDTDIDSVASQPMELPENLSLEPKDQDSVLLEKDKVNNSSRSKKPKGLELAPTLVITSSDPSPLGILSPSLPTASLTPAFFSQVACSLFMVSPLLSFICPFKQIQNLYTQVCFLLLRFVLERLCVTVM
Summary of the method: as §1

[9] = target: T6, ELF3 (Homo sapiens, UniProt P78545 1-371)
T6 sequence: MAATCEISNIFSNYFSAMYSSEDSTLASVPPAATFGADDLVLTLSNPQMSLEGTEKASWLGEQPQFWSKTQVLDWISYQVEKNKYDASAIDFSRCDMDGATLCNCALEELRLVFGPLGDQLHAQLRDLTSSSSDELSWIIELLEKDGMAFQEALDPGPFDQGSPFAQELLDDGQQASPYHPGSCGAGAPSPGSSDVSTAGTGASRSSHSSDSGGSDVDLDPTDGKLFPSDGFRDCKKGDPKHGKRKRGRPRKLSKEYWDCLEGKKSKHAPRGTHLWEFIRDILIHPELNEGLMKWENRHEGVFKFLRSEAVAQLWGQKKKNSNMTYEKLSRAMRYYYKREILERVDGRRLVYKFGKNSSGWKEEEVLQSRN
Summary of the method: as §1

[10] = target: T7, ETV3L (Homo sapiens, UniProt Q6ZN32 1-361)
T7 sequence: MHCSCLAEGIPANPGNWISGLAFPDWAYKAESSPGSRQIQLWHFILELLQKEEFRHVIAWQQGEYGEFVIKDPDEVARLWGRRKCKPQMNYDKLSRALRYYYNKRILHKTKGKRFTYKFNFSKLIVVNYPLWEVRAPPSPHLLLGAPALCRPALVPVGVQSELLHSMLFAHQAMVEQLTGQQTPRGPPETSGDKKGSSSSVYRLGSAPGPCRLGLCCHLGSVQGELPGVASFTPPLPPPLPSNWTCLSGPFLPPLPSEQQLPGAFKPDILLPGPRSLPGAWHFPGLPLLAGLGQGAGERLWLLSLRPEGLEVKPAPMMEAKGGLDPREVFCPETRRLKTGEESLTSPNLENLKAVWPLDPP
Summary of the method: as §1

[11] = target: T8, ETV3 (Homo sapiens, UniProt P41162-2 1-143)
T8 sequence: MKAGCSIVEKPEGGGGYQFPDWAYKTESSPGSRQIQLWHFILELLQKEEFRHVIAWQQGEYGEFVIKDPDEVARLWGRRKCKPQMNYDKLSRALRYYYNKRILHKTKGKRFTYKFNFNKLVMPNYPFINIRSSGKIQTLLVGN
Summary of the method: as §1

In the case of GCGAAA, the binding signal [1] is reported as 1.01 fold enrichment (6-mer frequency, TF over GST control) and the binding signal [2] is reported as 1.04 fold enrichment (6-mer frequency, TF over GST control).
CGCGCG was tested, and the binding signal [3] was 1.07 fold enrichment (6-mer frequency, TF over GST control), the binding signal [4] was 1.05 fold enrichment (6-mer frequency, TF over GST control) and the binding signal [5] was 1.11 fold enrichment (6-mer frequency, TF over GST control). For the same sequence, the binding signal [6] was 1.04 fold enrichment (6-mer frequency, TF over GST control), the binding signal [1] was 1.01 fold enrichment (6-mer frequency, TF over GST control) and the binding signal [7] was 1 fold enrichment (6-mer frequency, TF over GST control). The binding signal [8] was 1.14 fold enrichment (6-mer frequency, TF over GST control), the binding signal [9] was 1.06 fold enrichment (6-mer frequency, TF over GST control) and the binding signal [10] was 1.07 fold enrichment (6-mer frequency, TF over GST control). For the same sequence, the binding signal [2] was 1.03 fold enrichment (6-mer frequency, TF over GST control) and the binding signal [11] was 1.1 fold enrichment (6-mer frequency, TF over GST control).
